This is a sample that favours compounds with a hit; in the whole collection about 20% have one here.
Shiga inhibitor: Shiga toxin inhibition; Vero cells, Shiga toxin protein synthesis inhibition reporter; inhibition, % at 38.7 µM; actives 9.2% (n = 290,000); AID 2315; in the data active means inhibition mostly above about 28%, no sharp cut-off; inactive means mostly below about 43%; further: 0% is about no effect
HCMV inh: human cytomegalovirus inhibition. activity change, negative = inhibition, % at 57.5 µM. HFF cells, HCMV-luciferase reporter, 72 h; stronger effect = lower value. actives 4.5% (n = 410,000); in the data active means activity change below about -60%; inconclusive means no clear call, values can overlap the other calls; inactive means above about -39%; further: on the % scale 0 is the no-effect control and ±100 the full control effect
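HFF cells seeded 16 h at 37C, treated with compounds, infected with luciferase-reporter HCMV at MOI 1 PFU/cell; luciferase read at 72 h post infection, normalized to buffer-only and Salinomycin controls.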
Cycloheximide cs: counter-screen for Shiga toxin inhibitors: cycloheximide protein synthesis inhibition. cell reporter, cycloheximide protein synthesis inhibition counterscreen. max response, %. actives 12% (n = 300,000). AID 2314; in the data active means max response mostly above about 13%, no sharp cut-off; inactive means mostly below about 14%; further: read at 38.3 µM for the half of the compounds with a filed dose; 0% is about no effect
Pf growth 96h: P. falciparum growth inhibition at 96 hours; P. falciparum luciferase reporter growth, 96 h; Potency, µM (top dose mostly 28.7 µM), without a hit: top-dose activity change, negative = inhibition, hits mostly inhibitors; actives 6.9% (n = 320,000); AID 504834; further: potency means the concentration at half of the fitted maximal effect; on the % scale 0 is the no-effect control and ±100 the full control effect
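Delayed-death screen, second-generation endpoint: infected erythrocytes, 2% hematocrit, 0.05% parasitemia final; 96 hours at 37 C, 5% CO2; luciferase detection reagent; luminescence decrease equals reduced growth.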
Pf growth 48h: inhibits P. falciparum growth in the first generation, 48 h; P. falciparum luciferase growth in erythrocytes, 48 h; Potency, µM (highest dose often 28.7 µM), for the others: at the highest dose activity change, negative = inhibition, most hits filed as inhibitors; actives 5.9% (n = 310,000); further: potency means the concentration at half of the fitted maximal effect; on the % scale 0 is the no-effect control and ±100 the full control effect
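Firefly luciferase activity from engineered P. falciparum reports growth; inhibitors lower the luminescent signal. Cultures contained 2% hematocrit erythrocytes at 0.1% final parasitemia.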
Active calls of the source: *; ? = inconclusive; · = no result shown; + = active, no number; [ ] = another dose, or the depositor's remark. Unless noted, the call rests on the fitted dose curve; in most records, active means well fitted inhibition curve with a large enough effect; inconclusive means small, poorly fitted or top-dose-only effect, or another doubt; inactive means no such curve, though single readings can be large or run the other way.

SMILES	Shiga inhibitor	HCMV inh	Cycloheximide cs	Pf growth 96h	Pf growth 48h
O=C(NC1CCCC1)C(c1ccc(N2CCOCC2)cc1)N(Cc1ccccc1)C(=O)c1ccco1 (stereo not given)	-1.7	23.5	-5.3	·	14.7µM*
COc1ccc2c(CNCc3cccs3)c(C(=O)O)n(Cc3ccc(F)cc3Cl)c2c1	·	4.6	·	·	·
Cc1cc(C)c(C(=O)/C=C/C=C/c2ccccc2)c(=O)[nH]1	51.6*	12.0	24.9*	42.8%	44.5%
O=C(N/N=C/c1cccnc1)c1cc(-c2ccccc2Cl)nc2ccccc12	-16.8	77.4	-1.6	?	-5.0%
COc1ccc(-c2[nH]ncc2CN2CCSCC2)c(OC)c1	-15.2	-18.9	-2.5	11.7µM*	-0.9%
CN1CCN(C(=O)c2ccc(Cl)c(S(=O)(=O)N3CCCCC3)c2)CC1	4.0	3.1	6.2	32.2%	?
COc1ccc(-c2ccccc2)cc1NCc1ccccc1C	46.3	-27.9	44.0*	?	68.0%
COc1ccc2nc(NC(=O)CS(=O)(=O)Cc3ccccc3)sc2c1	-2.2	-34.7	2.9	-25.6%	20.3%
COc1cccc(CN2CCN(Cc3ccc(C)o3)CC2CCO)c1 (stereo not given)	-9.6	-11.7	1.8	13.1µM*	-0.5%
CC(C)(C)NC(=O)C(c1cccs1)N(C(=O)c1csnn1)c1cccc(F)c1 (stereo not given)	-3.7	-23.4	-1.0	9.3%	-19.7%
N#CCCN(C(=O)COC(=O)c1ccc2ccccc2n1)c1ccccc1	·	-4.4	·	-10.5%	-7.8%
CC1CCCN(S(=O)(=O)c2cc3c(cc2Cl)NC(=O)CO3)C1 (stereo not given)	·	0.0	·	·	·
CCCc1cc(=O)oc2cc(OCC(=O)NCCCn3ccnc3)c(Cl)cc12	13.0	-63.0*	-4.5	-4.9%	-10.5%
O=C(NNc1nc(-c2ccccc2)cs1)c1ccc(F)cc1	41.2	-80.4*	14.1	9.28µM*	11.7µM*
O=C(COc1ccc(Br)cc1)NCCCN1CCCC1=O	·	-1.3	·	?	-5.1%
Cc1ccc2nc(SC(C)C(=O)NCc3ccc4c(c3)OCO4)[nH]c2c1 (stereo not given)	-7.9	?	-1.5	?	1.9%
COC(=O)C1(CCSC)NC(c2ccc(O)cc2)C2C(=O)N(c3ccc4c(c3)OCCO4)C(=O)C21 (stereo not given)	-9.1	38.3	-4.9	-5.1%	32.7%
O=C(O)[C@H](Cc1ccccc1)Nc1ccc([N+](=O)[O-])cn1	-2.3	-19.5	-0.8	38.0%	19.9%
COc1cc(NC(=O)C(C)Oc2ccccc2)c(OC)cc1NC(=O)c1ccccc1 (stereo not given)	-9.6	·	-0.9	?	10.4µM*
Cc1nnc(SCc2ccccc2Cl)c2cc3occc3n12	·	26.9	·	·	·
O=S(=O)(N/N=C/c1cn(Cc2ccccc2)c2ccccc12)c1ccccc1	50.8*	76.5	14.7	1.6%	9.5%
COc1ccc(-c2nn(-c3ccccc3)cc2/C=C2/SC(=S)N(CCC(=O)O)C2=O)c(C)c1	-14.9	-20.7	-3.4	5.86µM*	-1.6%
CCCCn1nnnc1C(c1cc2ccccc2o1)N1CCOCC1 (stereo not given)	·	8.9	·	·	·
O=C(N/N=C/c1ccc(O)cc1O)/C(=C/c1ccccc1)CCO	-1.7	-18.4	18.7*	0.0%	0.0%
O=C(CCC1N=C2c3ccccc3N=C(SCc3cccc(Cl)c3)N2C1=O)NCc1cccs1 (stereo not given)	·	-1.1	·	·	·
SMILES	Shiga inhibitor	HCMV inh	Cycloheximide cs	Pf growth 96h	Pf growth 48h
CC1Cc2nc(SCC(=O)NCC3CCCO3)n(-c3ccccc3)c(=O)c2S1 (stereo not given)	·	-18.8	·	·	·
COc1cccc(C(=O)Cn2c(=N)n(C)c3ccccc32)c1	29.9	11.7	30.6*	28.9%	61.9%
CCCCN(C(=O)Cc1ccc2c(c1)OCCO2)c1c(N)n(CC(C)C)c(=O)[nH]c1=O	·	-24.6	·	?	?
CCS(=O)(=O)c1ccc(O)c(NC(=O)Nc2cccc3ccccc23)c1	-5.5	22.4	-1.4	20.6%	18.6%
O=C(CCC1COc2ccccc2O1)Nc1ccc(Cl)cn1 (stereo not given)	31.3*	?	14.4*	8.1%	15.2%
CCOc1ccc(/C=N/OCC(=O)Nc2ccc(OCc3ccccc3)cc2)cc1OC	36.8	17.0	17.4*	?	-8.8%
COC(=O)c1ccc(-c2noc(CN(Cc3ccncc3)CC3CCCO3)n2)cc1 (stereo not given)	-10.9	-7.1	-3.6	-2.2%	?
S=C(NCc1ccco1)Nc1cc(-c2ccccc2)[nH]n1	98.0*	-13.8	28.3*	29.7%	24.8%
O=C(CCCc1nc(-c2ccccc2)no1)N1CCOCC1	30.1	48.1	18.4*	29.0%[5.75 µM]	36.6%
C=CC(=O)N1C/C(=C/c2ccccc2)C(=O)/C(=C\c2ccccc2)C1	·	-97.1*	·	·	·
COc1ccc(N(CC(=O)NCc2ccccc2)S(=O)(=O)c2c(C)n[nH]c2C)cc1	-5.1	-18.4	1.0	-23.6%	-8.3%
CCc1c(C)sc2c1CCN(C(=O)Nc1cc(Cl)c(OC)cc1OC)C2c1ccccc1 (stereo not given)	·	-24.9	·	·	·
O=C(O)c1ccccc1SCc1cn2ccccc2n1	6.9	3.6	3.8	42.8%	3.2%
O=C(Nc1ccc2oc(-c3cc(Br)ccc3Cl)nc2c1)c1ccc2ccccc2c1	·	-93.5*	·	·	·
CCn1c(-c2cc(Br)ccc2O)n[nH]c1=S	·	-1.8	·	·	·
C[N+]1(CC2COC(c3ccccc3)(C3CCCCC3)O2)CCCCC1 (stereo not given)	·	·	·	5.86µM*	1.07µM*
COc1ccc(C)cc1NC(=O)c1nnn(Cc2cccc(Br)c2)c1N	·	-35.4	·	·	·
COc1cc(S(=O)(=O)NCc2ccncc2)ccc1Br	-9.1	-69.8*	6.2	1.7%	34.2%
CCCCCCCCn1c(=O)c(C(=O)OC)c(N)c2ccccc21	8.5	-64.4*	-2.3	?	14.7µM*
COC(=O)Nc1nc2c(C)cccc2s1	31.0	137.0	26.0	·	65.6%
COc1ccc(N2C(=O)c3cc4ccccc4cc3C2=O)cc1	-5.1	-36.2	-1.8	10.4µM*	1.1%
CC1CC(=O)Nc2ccccc2N1S(=O)(=O)c1ccc(F)cc1F (stereo not given)	-3.8	22.2	-2.7	?	2.33µM*
Cc1ccc(-n2sc3ccccc3c2=O)cc1S(=O)(=O)N1CCCCC1	15.3	-19.4	11.9*	4.15µM*	2.62µM*
CCCNC(=S)Nc1ccccc1	-4.8	-64.9*	-4.0	16.7%	?
CCOCCOC(=O)c1[nH]c2c(c1C)C(=O)CC(c1ccccc1)C2 (stereo not given)	12.4	-71.0*	-2.3	-1.4%	·

Screening results: PubChem, National Center for Advancing Translational Sciences (NCATS)
